# Assay outcomes (PubChem BioAssay)
# IMPase Li cell: cell-permeable IMPase inhibitors with lithium potentiation | CHO-M1 cells, IP1 TR-FRET (IP-One), carbachol + lithium | Potency, µM (series often up to 59.4 µM), inactives show at the top dose activity, negative = IMPase inhibition, actives largely listed as inhibitors | actives 0.35% (n = 210,000) | AID 1457; active means well fitted inhibition curve with a large enough effect; inconclusive means small, poorly fitted or top-dose-only effect; inactive means no such curve, though single readings can be large or run the other way;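 further: IP1 builds up when IMPase is blocked and the TR-FRET signal falls; potency means the concentration at half of the fitted maximal effect; plate controls were basal vehicle for no effect and high inhibitor control for full effect; nearly all actives have a fitted effect of over 50% in size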
#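 Test compounds were applied to CHO-M1 cells previously cultured for 16–30 h at 2000 per well. A small lithium amount accompanied them; after 30 min at 37C, IP1 was quantified by TR-FRET.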
# HPGD inh: HPGD (human) dehydrogenase inhibition; P15428; purified HPGD, NADH fluorescence kinetic, PGE2 substrate; Potency, µM, inactives show top-dose activity change, negative = inhibition, hits mostly inhibitors; actives 4.3% (n = 150,000); AID 894; further: potency means the concentration at half of the fitted maximal effect
# Target sequence (P15428 whole entry, looked up): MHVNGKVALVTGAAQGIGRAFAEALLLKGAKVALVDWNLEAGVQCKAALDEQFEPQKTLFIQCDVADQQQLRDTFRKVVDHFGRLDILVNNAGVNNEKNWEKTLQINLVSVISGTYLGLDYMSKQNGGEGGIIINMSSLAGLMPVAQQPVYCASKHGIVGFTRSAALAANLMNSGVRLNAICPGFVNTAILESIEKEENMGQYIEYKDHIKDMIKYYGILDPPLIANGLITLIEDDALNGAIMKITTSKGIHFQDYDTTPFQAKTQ
#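 NADH formation kinetics: reaction with 30 uM PGE2 and 1 mM NAD+ (final), 20 nM enzyme, Tris-HCl pH 8 with Tween 20, after 15 min compound preincubation at room temperature. Fluorescence change, last versus first of five reads.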
# PNC inhibitor: perinucleolar compartment assembly inhibition. activity change (PNC), negative = inhibition, % at 10 µM. actives 3.1% (n = 140,000). PC3M PTB-GFP, PNC prevalence imaging, 16 h; stronger effect = lower value. AID 2417;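 active means readout at or below -70, meaning at least 70% loss of cells showing the perinucleolar compartment, a nuclear body marking cancer cells; inconclusive means readout between -30 and a set limit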;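 further: plate controls were DMSO wells for no effect and camptothecin positive control wells for full effect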
#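 Compounds are pinned in duplicate onto adhered PC3M cells stably expressing GFP-tagged PTB and incubated 16 h at 37 C. Cells are then fixed, nuclei stained with Hoechst, and PNC-positive cells counted.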
# ALDH1A1 block: ALDH1A1 (human) enzyme inhibition; P00352; Purified ALDH1A1, NADH fluorescence, propionaldehyde substrate; Potency, µM (top dose mostly 75.3 µM), inactives show top-dose activity, negative = inhibition, actives largely listed as inhibitors; actives 7.3% (n = 220,000);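 further: potency means the concentration at half of the fitted maximal effect; plate controls were no enzyme wells and a reference inhibitor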
# IMPase inh: membrane-permeable compound that blocks inositol monophosphatase. P97697. CHO-M1 cells, IP1 accumulation, HTRF TR-FRET ratio. inhibition (IP1 accumulation), % at 46.1 µM. 120,000 tested, under 10 active. AID 901; active means well fitted curve in the direction sought with a large enough effect in the signal ratio, not every such curve was filed as active; inconclusive means small, poorly fitted or top-dose-only effect, or a change in a side signal; inactive means no such curve, though single readings can be large or run the other way; the % refers to the signal ratio;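 further: cells stimulated with carbachol in lithium chloride buffer; plate controls were DMSO basal wells for no effect and reference inhibitor wells for full effect; higher means more IMPase inhibition seen as more IP1 and lower FRET ratio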
# Target sequence (P97697 whole entry, looked up): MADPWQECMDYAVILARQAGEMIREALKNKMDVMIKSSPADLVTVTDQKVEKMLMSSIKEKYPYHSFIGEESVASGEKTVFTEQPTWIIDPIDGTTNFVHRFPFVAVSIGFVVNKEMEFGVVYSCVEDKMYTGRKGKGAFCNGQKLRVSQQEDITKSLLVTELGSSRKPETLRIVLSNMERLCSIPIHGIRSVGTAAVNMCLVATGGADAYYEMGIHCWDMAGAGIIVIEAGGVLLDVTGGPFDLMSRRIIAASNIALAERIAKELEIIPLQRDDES
#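 In this qHTS, compounds (final up to 46 uM) act on CHO-M1 cells that are then activated through the M1 receptor with carbachol, in pH 7.4 buffer containing 50 mM LiCl, for 30 min. IP1 accumulation is quantified by the IP-One immunoassay.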
# Numbers without * were called inactive; ? = inconclusive; . = no result given; [ ] = another dose, or the depositor's remark. Shown are actives, neighbours in structure and some others; about 11% of the full set was active somewhere. Unless noted, the call rests on the fitted dose curve; in most records, active means well fitted inhibition curve with a large enough effect (not every such curve was filed as active); inconclusive means small, poorly fitted or top-dose-only effect, or another doubt; inactive means no such curve, though single readings can be large or run the other way. Unless noted, on the % scale 0 is the no-effect control and ±100 the full control effect.
SMILES,IMPase Li cell,HPGD inh,PNC inhibitor,ALDH1A1 block,IMPase inh
O=[N+]([O-])c1cc(S(=O)(=O)N2CCCCC2)ccc1NCCCN1CCOCC1,-0.2%,.,.,4.4%,.
CC(=O)c1c(N2CCCCC2)nc(=O)n(-c2ccccc2)c1C,15.3%[38.3 µM],-6.1%,?,1.9%,-4.7
C=CCOC(=O)C1(C(NC(=O)OC)c2ccccc2)C(=O)Cc2ccccc21 (configuration not stated),16.8%,-9.0%,.,4.47µM*,.
C=C1SC(=Nc2ccccc2Cl)N(C(=O)c2sc3ccccc3c2Cl)C1(C)C,.,.,.,23.8µM*,.
Oc1c(C(c2ccccc2Cl)N2CCCC2)ccc2cccnc12 (configuration not stated),20.4%,.,.,?,.
CN1CCN(C(=O)c2ccc(N3CCCC3=O)cc2)CC1,13.7%[38.3 µM],12.6µM*,39.0,7.4%,2.6
Cc1ccc(S(=O)(=O)/N=C2/NC(=O)/C(=C/c3ccncc3)S2)cc1,1.5%,14.1µM*,46.6,?,.
CCC(C)C(=O)OC1C2CC3=C4CC(=O)OC(c5ccoc5)[C@]4(C)CCC3[C@@](C)(C2=O)C(CC(=O)OC)C1(C)C (some centres not stated),18.0%,-9.5%,.,-12.1%,.
Cc1ccc(OCCN2C(=O)C(=O)c3cccc(C)c32)cc1,9.9%,.,.,0.199µM*,.
O=C(c1ccc2nc(N3CCCCC3)sc2c1)N1CCN(c2ccccn2)CC1,27.1%[38.3 µM],?,50.7,28.2µM*,2.7
Cc1ccc(NC(=O)NCc2c(C)nn(C)c2C)cc1Cl,5.4%,.,.,-3.4%,.
CCOC(=O)c1c(NC(=O)C(F)(OC)C(F)(F)F)sc(C(=O)N2CCCCC2)c1C (configuration not stated),7.4%[38.3 µM],-11.1%,?,?,5.5
COC(=O)c1ccccc1NC1=C/C(=N\S(=O)(=O)c2cccs2)c2ccccc2C1=O,46.0%[38.3 µM],?,-22.2,3.16µM*,14.8
O=C(CN1C(=O)S/C(=C/c2cccs2)C1=O)N1CCOCC1,29.3%[38.3 µM],-5.6%,5.8,-5.7%,6.4
Cc1ccc(CC(=O)Nc2nc3ccccc3s2)cc1,20.0%[38.3 µM],-16.7%,7.7,?,8.9
N#CCCn1c(=O)c(-c2cc(F)cc(F)c2)nc2cnc(OCc3ccccc3)nc21,6.4%,?,.,?,.
CC(C)(C)c1ccc(NC(=O)COC(=O)CCN2C(=O)c3cccc([N+](=O)[O-])c3C2=O)cc1,-1.3%,-6.9%,38.2,?,3.3
CN(C)NC(=S)NC(=O)C12CC3CC(CC(C3)C1)C2,-6.8%,.,.,28.2µM*,.
CNC(=S)N1CCN(c2ccc([N+](=O)[O-])cc2)CC1,-13.4%[38.3 µM],-11.9%,-7.9,?,-8.9
COc1ccc(Cc2ccc3[nH]c(=O)cc(C)c3c2)cc1S(=O)(=O)O,-14.4%,-7.2%,.,0.9%[13.5 µM],.
N#C/C(=C\c1ccc(Cl)cc1)c1nc(-c2cc3c(ccc4ccccc43)oc2=O)cs1,.,.,.,.,-4.4
CC(=O)Nc1ccc2nc(SCC(=O)Nc3ccc(N4CCOCC4)c(Cl)c3)sc2c1,-15.7%[38.3 µM],-1.0%,106.1,?,-6.9
NSc1nc(N)c2nc(-c3ccccc3)c(-c3ccccc3)nc2n1,6.3%,.,.,14.1µM*,.
CC1CCCCN1C(=O)Nc1cccc(Cl)c1 (configuration not stated),24.1%[38.3 µM],22.4µM*,?,22.4µM*,0.3
N#CC1=C(SCC(=O)NC2CC2)NC(=O)C(C#N)C12CCCCC2 (configuration not stated),-4.3%[38.3 µM],-4.1%,20.7,12.6µM*,0.7
Cc1ccccc1NC(=O)C1CCN(c2cc(-c3ccccc3)nc3ncnn23)CC1,8.91µM*,?,-113.7*,?,-9.0
O=C(NCc1ccccc1)C1(c2ccccc2)CCN(S(=O)(=O)c2ccccc2)CC1,20.0%[38.3 µM],-13.4%,12.1,8.91µM*,6.7
O=C1C2=C(Nc3ccccc3SC2c2ccco2)c2ccccc21 (configuration not stated),36.0%[38.3 µM],-28.1%,-22.0,6.31µM*,-1.6
